# Data from article PMC12864922, “TDP-43 directly inhibits mRNA accumulation in neurites through modulation of mRNA stability”.
# Whole data set: some 9,900 sequences, median “r (bound/input frequency ratio)” near 0.7, cut for the highest 2% near 6.5. This excerpt belongs to a sample that is enriched for the highest values.
# B1: ENSMUSG00000031028.651|Tub (ssRNA)
# RNA: GGGAGUUCUACAGUCCGACGAUCGCUUCGAUAUCCGCAUGCUAGCUGAAAUGUAGAGUGUUCUAUAGAGCAUCUCAGUAGCAUAGAAGGAGAAGCCCAGCUCCAACCUCCUGGACCCCAUACUGGUGACCAGCUUGGUGAGGACAGGCAAAAUUUCUCUAGCUGAGAGCACACUUAGCCAGUUUUCACGCCUAGAACAUAUAUGUCGAUUUGCACAUGAUUGUCUUUUCCUAUUUUGGAGUGGUCAGACAUUUUAUUUUUGUUCAAAAUUAUCUGGAGUUUUAGACAAACUUGCAAAACUGUGCUCUUGCGGUCGCACUAGUGUGGAAUUCUCGGGUGUCAAGG
# B2: ENSMUSG00000090935.711|Synj2bp (ssRNA)
# RNA: GGGAGUUCUACAGUCCGACGAUCGCUUCGAUAUCCGCAUGCUAAAGAACUGGGCUAAGUCCAGAGCUCUGCUCUCUGAGCAUCUGCCCCAGAUACAGAGGCAGAGUAUGAAGUGGAACAUUGUUUUAUUCCUAGGUGCUCAGGACAGACUGAUCAACCUCCAGUAACAUAUGUGGUUAGUAAGUGCUUCAGCUUGUGUAGCCAUUAAUAACCAAGUCAUAGGAUUGUGAAUCUAAAAUACUCCUGGGUAAAAUUUGUAUUAGAAUGGAAAAAAAAAUGAGGGUCAGAAAGGUGAGCUAACUUCCUCUUGCGGUCGCACUAGUGUGGAAUUCUCGGGUGUCAAGG
# B3: ENSMUSG00000029636.217|Wasf3|154:158;247:254 (ssRNA)
# RNA: GGGAGUUCUACAGUCCGACGAUCGCUUCGAUAUCCGCAUGCUAAUAAGUCUGUGAUAUCCGCAGGCUUGGGUUACAGGGAGGACCUUGCAGAGGGACCAGGACACUGCCUUCCCUUAGGUGCAUUAUUUACGUGGCCUGCAGCUCUUAAUAUCUCUCACUGUUUAUGAAAAGAAAGAUUCAGAUCCGGGGUGACAUACACACAGUUGACAGGGAAUGCCUGUGGGAUAAUUAAAAAUGGUUUUUGCUCAUGAGUUUGGGAUGUCACCCAGCCGCCCACAUCGCCUGCUAACACACACGACGCCCUCUUGCGGUCGCACUAGUGUGGAAUUCUCGGGUGUCAAGG
# B4: ENSMUSG00000031028.206|Tub (ssRNA)
# RNA: GGGAGUUCUACAGUCCGACGAUCGCUUCGAUAUCCGCAUGCUACCAGAGAUGAAACCCCUCCGAGUUAAUGUAUAAGGUUGGAAACCUUUCAGUAGGGAAUCAGGCAGUUCCCUGUUGAAAGUUGUCUGAGUUUUUGCACACCAUUCUGAUCUGAUGUGGCCUGUGCCUGGCUCCUCUAUGAGGACUUCGAGCUGUGCACAGACCUUAGCAGGACCACUGCACACUUUGUGUCUGUGUGACAGGCAGCCCAAGGGUUCUGGGGCUGGGCUUGGACACGCCCUCCAUUGGGAUGGCACCACUCACUCUUGCGGUCGCACUAGUGUGGAAUUCUCGGGUGUCAAGG
# B5: ENSMUSG00000058297.231|Spock2 (ssRNA)
# RNA: GGGAGUUCUACAGUCCGACGAUCGCUUCGAUAUCCGCAUGCUAAACCAUGCCCCAGACUCUAUUUAAAGCCCUAUAGCAUAUAUGAAUAGAGAACGGUGUAUCUAUCAGAGGGGACCACACUGAGCAGCUAGGCCCUGAUGCCAUGCCUCAGCACGCCCUCAGACCUCCAGGCCGGGUGGAAGGGGCUUUUACCCAGAUGUCCUGUGGGGUUUUGUGUGUCUAUUGCUCCCCACUUCCCCCUCUCAAAGGAAAUUUCCUUGAUAUAUUUGAUGAAGAAUUCCUUACCUGGGCCUCUGAUACCCCUCUUGCGGUCGCACUAGUGUGGAAUUCUCGGGUGUCAAGG
# B6: ENSMUSG00000061578.43|Ksr2|85:91;96:100 (ssRNA)
# RNA: GGGAGUUCUACAGUCCGACGAUCGCUUCGAUAUCCGCAUGCUAAGCCACAGACUGAGCACACCACCUCGGACUGUGGAGACCAAGACACAUGCCCAGUGGGCAGACUCAGACUCACACGCUGGACCACACACACCGCAACACACUACACAUGGACAGGGCCAACUGCUAUCCUUCUGCCUGGACGAGCCAGCUGUGGAGUGUCCCAGCUGUGCUAUCCUGGAACACAGAACCAGGAUGGAACCAGAAACAAUACACCUGCUCCGUUGUCAAGGCUUCUAGGCCAAGGUCAGGGUAGGGAGGUGCUCUUGCGGUCGCACUAGUGUGGAAUUCUCGGGUGUCAAGG
# B7: ENSMUSG00000029636.220|Wasf3 (ssRNA)
# RNA: GGGAGUUCUACAGUCCGACGAUCGCUUCGAUAUCCGCAUGCUACAGGCUUGGGUUACAGGGAGGACCUUGCAGAGGGACCAGGACACUGCCUUCCCUUAGGUGCAUUAUUUACGUGGCCUGCAGCUCUUAAUAUCUCUCACUGUUUAUGAAAAGAAAGAUUCAGAUCCGGGGUGACAUUGUGUCAGUUGACAGGGAAUGCCUGUGGGAUAAUUAAAAAUGGUUUUUGCUCAUGAGUUUGGGAUGUCACCCAGCCGCCCACAUCGCCUGCUAUGUGUGUGGACGCCUGUCCGCUUGGCCAGCUACUCUUGCGGUCGCACUAGUGUGGAAUUCUCGGGUGUCAAGG
# B8: ENSMUSG00000029636.163|Wasf3 (ssRNA)
# RNA: GGGAGUUCUACAGUCCGACGAUCGCUUCGAUAUCCGCAUGCUACAUGGAAGCUUGGCUUUAGCUGAGAGAUGCCACCAGCUGUUCACAACCCAUGGUGCUGUGGCUAGAUUCCUGCUCAGUCUCUCAAACAGGGCCACACCCCUCCUGAAGCACAGCUCUCUUCUCUCCUGUUGUCGGCACAUUUUCAAUUUUAAAAAGUACCUCACAAGAUAAACUUGAUUCAGCCAGUUGCCCGGGCAGAGACCUGACUUCCCCUCUCCUGCCCUGAUCCUUUUUACCAAAUGGCGAUUCCAUAGUCCUGGCUCUUGCGGUCGCACUAGUGUGGAAUUCUCGGGUGUCAAGG
# Biological target: TDP-43 (Homo sapiens, UniProt Q13148 1-414)
# Test: RNA Bind-n-Seq with designed 260-mer pool; 25 mM Tris-HCl, 150 mM KCl, 3 mM MgCl2, BSA (printed 500 mg/mL), 20 units/mL SUPERase IN; pH not stated; 500 nM RNA pool, 1 h, 4 C; TDP-43 5, 50, 500 nM; high values mean tight binding
# Settings: protein: recombinant; tags: SBP (GST cleaved off with PreScission; pGEX-GST-SBP)
# In short: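 Streptavidin beads captured recombinant SBP-tagged TDP-43 at 5, 50 or 500 nM, and the beads were incubated for 1 h at 4 °C with 500 nM of an in vitro-transcribed pool of 260-nt 3′ UTR oligos in 25 mM Tris-HCl, 150 mM KCl, 3 mM MgCl2, BSA and SUPERase IN. After washing, bound RNA was eluted with biotin, reverse transcribed, PCR-amplified and sequenced. Binding is reported as R, the mapped-read-normalized abundance of each oligo in the bound sample divided by its abundance in the input. Two independent protein batches served as duplicates.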
# TDP-43, sequence (Q13148 whole entry): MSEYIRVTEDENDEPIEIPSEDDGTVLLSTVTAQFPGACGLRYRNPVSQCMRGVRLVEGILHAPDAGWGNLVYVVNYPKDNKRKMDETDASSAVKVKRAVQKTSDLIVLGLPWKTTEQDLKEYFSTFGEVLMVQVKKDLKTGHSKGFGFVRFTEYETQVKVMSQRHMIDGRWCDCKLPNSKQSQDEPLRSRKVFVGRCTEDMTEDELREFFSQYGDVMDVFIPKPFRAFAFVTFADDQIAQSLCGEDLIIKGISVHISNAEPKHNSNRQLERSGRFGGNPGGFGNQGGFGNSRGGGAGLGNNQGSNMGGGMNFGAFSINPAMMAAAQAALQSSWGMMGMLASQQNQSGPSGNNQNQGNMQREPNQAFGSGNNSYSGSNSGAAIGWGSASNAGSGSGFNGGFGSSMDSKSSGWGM
row,Binder,binding signal
1,B1,0.18 R (bound/input frequency ratio)
2,B2,1.47 R (bound/input frequency ratio)
3,B3,1.49 R (bound/input frequency ratio)
4,B4,1.26 R (bound/input frequency ratio)
5,B5,0.453 R (bound/input frequency ratio)
6,B6,0.525 R (bound/input frequency ratio)
7,B7,3.17 R (bound/input frequency ratio)
8,B8,0.217 R (bound/input frequency ratio)
